tim23-1 inh = tim23-1 yeast growth inhibition; S. cerevisiae tim23-1 growth, BacTiter-Glo luminescence, 24 h; inhibition, % at 20 µM; 330,000 tested, 1.3% active;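 active = growth inhibition of the mutant yeast at or above 50%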;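 also: temperature-sensitive mutant grown at 25 °C; plate controls were DMSO-treated mutant yeast for no effect and medium wells lacking yeast for full effect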
NALP3 yeast inh = blocks the NALP3 inflammasome reconstituted in yeast; inhibition, % at 10 µM; 330,000 tested, 0.39% active; Yeast reconstituted NLRP3/ASC/caspase-1, beta-gal luminescence, 24 h; AID 2825;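 active = inhibition of 50% or more; inactive = inhibition below 50%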;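 also: plate controls were induced DMSO wells for no effect and uninduced yeast grown without galactose for full effect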
TIM10 inh = TIM10 yeast growth inhibition. S. cerevisiae TIM10 strain growth, BacTiter-Glo luminescence, 24 h. inhibition, % at 10 µM. 330,000 tested, 1.4% active;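 active = inhibition of 40% or more at the single tested concentration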;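 also: wild-type TIM10 isogenic control strain grown at permissive 25 °C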
CR mimetic SO = caloric restriction mimetics inhibiting age-related superoxide in yeast; S. cerevisiae aged cells, superoxide DHE fluorescence; hits give low values; superoxide response (% of plate mean), % at 10 µM; 330,000 tested, 0.18% active; AID 2690;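 active = superoxide response under a set limit, about three screen SD below normal, cut at about 65% in these data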;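 also: yeast aged for seven days with compound at 30 °C before DHE staining; 100% = average MFI of all compound-treated wells on the plate with controls excluded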
tim10-1 inh = inhibits growth of tim10-1 mutant yeast; 330,000 tested, 2.2% active; S. cerevisiae tim10-1 ts strain growth, BacTiter-Glo, 24 h; inhibition, % at 20 µM;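 active = inhibition of at least 40%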;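 also: mutant grown at 25 °C; 0% = DMSO wells with yeast and 100% = wells holding no yeast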
tim10-1 confirm = tim10-1 yeast growth inhibition, confirmed. AID 463213. S. cerevisiae tim10-1 ts strain growth, BacTiter-Glo, 24 h. inhibition, % at 20 µM. 7,400 tested, 56% active. shares compounds with tim10-1 inh;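 active = inhibition of yeast growth at or above a set limit in either of two repeat tests at 20 µM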;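 also: tim10-1 mutant grown at permissive 25 °C to find synthetic lethal compounds; 0% = DMSO yeast wells and 100% = medium wells without yeast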
Starred values were filed as active, the others as inactive; · = no result given. Most compounds without a hit are left out; they make up all but 3.8% or so of the library.

SMILES	tim23-1 inh	NALP3 yeast inh	TIM10 inh	CR mimetic SO	tim10-1 inh	tim10-1 confirm
CCOC(=O)C1CCCN(S(=O)(=O)c2c(C(=O)N3CCCCC3)c(C)n(C)c2C)C1 (configuration not stated)	12	8	15	96	13	·
CC1(C)Cc2ccccc2-c2n[nH]c(=S)n21	25	17	25	108	56*	1
COc1ccc(S(=O)(=O)N2CCOCC2)cc1NC(=O)COC(=O)C1CC2CCCC(C1)C2=O (configuration not stated)	7	13	-4	96	-17	·
CNc1ccc(/C=C2\COc3ccccc3C2=O)cc1[N+](=O)[O-]	9	35	1	98	10	·
COc1ccc(S(=O)(=O)NCC(c2ccc(F)cc2)N2CCN(C)CC2)cc1 (configuration not stated)	15	11	-5	102	6	·
O=[N+]([O-])c1cccc(OCC(O)CN2CCN(S(=O)(=O)c3cc(Cl)ccc3Cl)CC2)c1 (configuration not stated)	35	1	19	116	18	·
COc1cc(/C=C(\C#N)c2nc3ccccc3s2)cc([N+](=O)[O-])c1O	29	10	15	·	46*	29
CCOC(=O)C1CCN(C(=O)CSC2=NCCS2)CC1	11	-1	5	108	22	·
COc1ccc2nc3oc(C(=O)N4CCN(c5cccc(C(F)(F)F)c5)CC4)cc3cc2c1	6	12	14	122	5	·
Cc1cccc(NC(=S)N/C(=N/S(=O)(=O)c2ccccc2)c2ccccc2)c1	20	17	26	98	42*	14
CCn1c2ccccc2c2cc(/C=N/NC(=O)c3ccc(O)cc3)ccc21	21	4	6	92	1	·
CCOC(=O)c1cnc2c(OC)cccc2c1N1CCN(c2ccc(OC)cc2)CC1	12	16	4	106	40*	17
O=C1CS/C(=C/C(=O)c2ccccc2)N1	35	46	5	114	-25	·
CCN(CC(=O)Nc1ccccc1OC)C(=O)CC1CCCC1	12	17	-1	85	3	·
O=C(c1cn(-c2ccccc2)nc1-c1ccc(Cl)s1)N1CCOCC1	25	9	21	119	44*	25
CC1CCCN(C(=O)CN(C)S(=O)(=O)c2ccc3c(c2)c(=O)n(C)c(=O)n3C)C1 (configuration not stated)	-4	1	-2	109	-6	·
COc1c(OC(C)=O)ccc(/C=C/c2ccc3cccc(OC)c3n2)c1[N+](=O)[O-]	43	17	13	107	41*	28
Cc1cc(=O)oc2cc(OCc3ccc(C(=O)N4CCN(c5ccccc5)CC4)cc3)ccc12	18	23	7	103	43*	13
Cc1cc(SCC(=O)NC(=O)NCc2ccco2)nc2ccccc12	48	11	32	97	43*	35*
CC(C)(C)OC(=O)N1CCC(Cc2cc(-c3cccc(Br)c3)no2)(C(=O)O)CC1	23	2	9	109	5	·
O=C(NCCCNc1ccc(C(F)(F)F)cc1[N+](=O)[O-])c1ccc(Cl)cc1	9	38	-4	106	46*	-2
COc1ccc(OC)c(CCNC(=O)C(C)n2nc(C)c3c(C)n(-c4ccc(C)cc4)nc3c2=O)c1 (configuration not stated)	18	5	2	90	15	·
COc1ccc(/C=C/C(=O)N2CCN(S(=O)(=O)c3ccccc3Br)CC2)cc1OC	16	3	13	104	13	·
CCOC(=O)C1CCN(S(=O)(=O)c2ccc3c(c2)NC(=O)CS3)CC1	10	3	-10	102	2	·
Cc1ccc(-c2nc(-c3ccccn3)no2)cc1	39	32	17	108	43*	17
SMILES	tim23-1 inh	NALP3 yeast inh	TIM10 inh	CR mimetic SO	tim10-1 inh	tim10-1 confirm
COc1cccc(C(=O)CSc2nnnn2C2CCCCC2)c1	46	18	11	86	44*	37*
COc1ccc(Oc2nc(-c3ccccc3)ncc2S(=O)(=O)c2ccccc2)cc1	0	4	2	112	-1	·
O=C(NC(NNc1ccc([N+](=O)[O-])cc1)(C(F)(F)F)C(F)(F)F)c1ccc(Cl)cc1	37	13	35	79	64*	51*
Cc1ccc2c(cnn2C(=O)CCC(=O)N2CCCCC2C)c1 (configuration not stated)	10	32	-6	107	13	·
Cc1ccc(C2/C(=C(\O)c3ccc4c(c3)OCCO4)C(=O)C(=O)N2CC2CCCO2)cc1 (configuration not stated)	0	21	-4	78	-3	·
CCc1cccc(NC(=O)CS(=O)Cc2nc(-c3ccc(C)cc3)oc2C)c1 (configuration not stated)	31	12	26	117	47*	35*
COc1ccc(/C=C/C(=O)CC(O)(c2ccccc2)C(F)(F)F)cc1 (configuration not stated)	40	15	30	106	47*	36*
Cc1ccc(C)c(NC(=S)NCc2ccccc2)c1	31	12	-1	89	10	·
COc1ccc(/C=C/C(=O)N2CCCc3ccccc32)cc1	37	19	23	99	47*	22
CC1(C)CC[C@]2(C(=O)O[C@@H]3OC(CO)[C@@H](O)[C@H](O)[C@H]3O)CC[C@]3(C)C(=CCC4[C@@]5(C)CC[C@H](O[C@@H]6OC(C(=O)O)[C@@H](O)[C@H](O)[C@H]6O)C(C)(C)C5CC[C@]43C)[C@@H]2C1 (some centres not stated)	28	-19	1	106	40*	22
Cc1ccc(S(=O)(=O)CC(CN2CCOCC2)N2CCOCC2)cc1 (configuration not stated)	-5	-1	12	86	15	·
COc1ccc(NS(=O)(=O)c2cccc(C(=O)NCC3(N(C)C)CCCCC3)c2)cc1	-12	20	-7	111	-24	·
CC1(C)CC(=O)C2=C(C1)N=C1c3ccccc3C(=O)C1C2c1ccc(Cl)cc1 (configuration not stated)	32	13	35	104	44*	31*
Cc1ccc(C2=NN(C(=O)C3CCCO3)C(c3ccco3)C2)cc1 (configuration not stated)	28	10	9	93	41*	19
Cc1cc(C)n(-c2ccn(Cc3ccc(Cl)cc3Cl)c(=O)n2)n1	43	-1	16	100	40*	28
Cc1ccccc1-c1nc(CS(=O)(=O)CC(=O)NC2CCCCC2C)c(C)o1 (configuration not stated)	15	20	14	100	41*	-2
COc1cccc2c1Oc1ncccc1N(C(=O)CCC(=O)NCc1ccccc1Cl)C2	11	4	18	100	-3	·
Cc1ccc2nc(/C(C#N)=C\c3ccc(N4CCOCC4)o3)[nH]c2c1	23	17	15	105	-11	·
Clc1ccccc1CN(Cc1ccccc1)c1ncnc2nc[nH]c12	6	-20	18	105	41*	4
O=C(Nc1ccc2c(c1)OCO2)C1CC(c2ccccc2Cl)=NO1 (configuration not stated)	32	15	15	122	28	·
COc1ccc(C(=O)NCC2OCCc3ccccc32)c(O)c1 (configuration not stated)	35	33	33	99	45*	23
O=C(Oc1ccc2ccc(=O)oc2c1)c1ccco1	31	14	30	97	46*	20
CCOc1ccccc1N1C(=O)CN(Cc2ccc(OC)c(OC)c2)C1=S	23	15	-1	96	24	·
